uPA generation: qHTS for Inhibitors of Cell Surface uPA Generation. AID 540303, 2011. 0.31% of 330,000 active. Potency, µM (titrated, usually from 38.3 µM), for inactives: top-dose activity change, negative = inhibition, actives largely listed as inhibitors. cell surface uPA generation assay, qHTS; active = well fitted inhibition curve with a large enough effect; inconclusive = small, poorly fitted or top-dose-only effect; inactive = no such curve, though single readings can be large or run the other way; tested in mouse RAW 264.7 cells; also: potency is read from the fitted curve at half-maximal effect; nearly all actives have a fitted effect of over 55% in size
HT1080-NT tox: qHTS for induction of synthetic lethality in tumor cells producing 2HG: qHTS for the HT-1080-NT fibrosarcoma cell line | Potency, µM (titrated, usually from 46.1 µM), for the others: top-dose activity, negative = less viability, usual class: cytotoxic | 1.6% of 360,000 active | HT-1080-NT fibrosarcoma viability, CellTiter-Glo ATP luminescence, 48 h | AID 686970, 2013;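 also: NT is the 2HG producing partner of a matched IDH1 knockdown line; potency is read from the fitted curve at half-maximal effect; 0% = DMSO-treated cells and -100% = media-only wells without cells; nearly all actives have a fitted effect of over 55% in size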
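Toxicity toward the 2HG-producing NT line was scored as %Activity, normalised to DMSO and no-cell wells, from CellTiter-Glo luminescence after 48 hours' treatment.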
DT40 TDP1 CPT: qHTS for Inhibitors of human tyrosyl-DNA phosphodiesterase 1 (TDP1): qHTS in cells in presence of CPT | chicken DT40 Tdp1-/-;hTDP1 cells + 20 nM CPT, ATP luminescence, 48 h | Potency, µM (series often up to 46.2 µM), without a hit: top-dose activity change, negative = growth inhibition, most hits filed as inhibitors | 12% of 420,000 active; also: potency is read from the fitted curve at half-maximal effect; nearly all actives have a fitted effect of over 55% in size
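Chicken DT40 Tdp1-/- cells complemented with human TDP1, 400 cells/well, exposed to compounds plus 20 nM camptothecin for at least 48 h at 37 C; viability read as ATP content by CellTiter-Glo luminescence.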
TDP1 cell noCPT: qHTS for Inhibitors of human tyrosyl-DNA phosphodiesterase 1 (TDP1): qHTS in cells in absence of CPT | Potency, µM (doses to about 46.2 µM), for inactives: at the top dose activity change, negative = growth inhibition, most hits filed as inhibitors | 15% of 420,000 active | DT40 Tdp1-/- hTDP1 cells, no CPT, ATP luminescence, 48 h | AID 686978, 2013; also: potency is read from the fitted curve at half-maximal effect; nearly all actives have a fitted effect of over 55% in size
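Growth kinetics read by CellTiter-Glo luminescence after ≥48 hr at 37 °C. Cells: DT40 Tdp1-/- stably carrying human TDP1, 400 per well, compound exposure in the absence of CPT (DMSO vehicle).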
HT1080 IDH1KD tx: qHTS for induction of synthetic lethality in tumor cells producing 2HG: qHTS for the HT-1080-IDH1KD cell line | 2% of 360,000 active | Potency, µM (highest dose often 46.1 µM), inactives show at the top dose activity, negative = toxicity, actives largely listed as cytotoxic | AID 686971, 2013 | HT-1080 IDH1 knockdown viability, ATP luminescence, 48 h;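 also: potency is read from the fitted curve at half-maximal effect; 0% = DMSO wells and -100% = cell-free medium wells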
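IDH1KD HT-1080 cells, 750/well, RPMI + 5% FBS; compound pinned after 2 h settling; 48 h, 37 °C; CellTiter-Glo luminescence; % activity normalised to DMSO and no-cell wells; curves fitted, classed by r2 and efficacy.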
IL-1B inflam inh: qHTS for Inhibitors of Inflammasome Signaling: IL-1-beta AlphaLISA Primary Screen; THP-1 LPS/ATP IL-1B secretion, AlphaLISA, 16 h; hits give low values; 4.7% of 360,000 active; activity change, % at 57.5 µM; AID 743279, 2014; in the data active = activity change below about -50%; inconclusive = mostly about -30% to -49%
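Secreted IL-1B measured by AlphaLISA bead assay after 16 h compound exposure of THP-1 cells; compounds (final up to 57.5 uM) added 1 h before LPS (250 ng/mL) and ATP (1.25 mM) stimulation; lower signal means less secretion.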
* hit, by the source's call; ? = inconclusive; nt = no result given. An excerpt weighted towards active compounds, which were near 19% of everything screened. Unless noted, calls follow the shape of the dose curve; as a rule, active = well fitted curve in the direction sought with a large enough effect; inconclusive = small, poorly fitted or top-dose-only effect, or another doubt; inactive = no such curve, though single readings can be large; an effect the other way counts as inactive or inconclusive. Unless noted, % is scaled to controls: 0 for no effect and ±100 for the full control effect.

SMILES | uPA generation | HT1080-NT tox | DT40 TDP1 CPT | TDP1 cell noCPT | HT1080 IDH1KD tx | IL-1B inflam inh
Cc1c(Cl)cccc1NC(=S)NCC1COc2ccccc2O1 (configuration not stated) | 3% | 1% | -22% | -29% | -18% | -68*
CSc1ncc2c(n1)-c1ccccc1N(Cc1ccccc1C)S2(=O)=O | nt | nt | ? | -23% | nt | nt
Cc1ccc(N2C(=N)/C(=C3/Nc4ccccc4S3)C(c3ccccc3)C2=O)cc1 (configuration not stated) | 8% | -1% | ? | 4.6µM* | 1% | 10
COc1cccc(CNC(=O)CCc2c(C)nc3c(c2C)c(=O)n(C)c(=O)n3C)c1 | nt | nt | 15% | -22% | nt | nt
CCOc1cc(C(=O)NCc2ccc3c(c2)CCN3C(=O)CC)cc(OCC)c1OCC | nt | nt | -10% | -19% | nt | nt
Cc1ccc(-c2csc(N3CCC(C(N)=O)CC3)n2)cc1 | 1% | nt | nt | nt | nt | nt
C/C(=N\N(Cc1ccccc1)c1ccccc1)c1cccnc1 | 7% | 1% | ? | ? | -11% | -51*
COc1ccc(C(C)(O)c2nc(-c3cccc(F)c3)cs2)cc1 (configuration not stated) | nt | ? | ? | ? | ? | 60
CCCC[C@@H]1CNC(=O)C(=O)N1CCCCC1CCCCC1 | nt | -2% | ? | ? | -12% | 0
O=C(N/N=C/c1cc2ccccc2nc1Cl)/C(=C/c1cccs1)NC(=O)c1ccccc1 | 0% | -13% | 23µM* | ? | -9% | 19
COc1ccc2c(c1)CC/C(=C\C=C\c1ccccc1)C2=O | -1% | 20% | ? | 23µM* | 24% | -7
CC(C)(C)NCC(O)CON=C1c2ccccc2-c2ccccc21 (configuration not stated) | -16% | 18µM* | 21µM* | ? | 15µM* | -98*
Cc1ccc(NC(=O)C2OCCc3ccccc32)cc1Cl (configuration not stated) | ? | 0% | -20% | ? | -5% | -16
CCn1c(CSCc2ccc(Cl)cc2)n[nH]c1=S | 0% | -6% | ? | 8.2µM* | -8% | 2
Cc1cc([N+](=O)[O-])nn1Cc1ccc(C(=O)N/N=C/c2ccc(O)cc2O)cc1 | 7.1µM* | ? | ? | ? | 2.1µM* | 50
Fc1ccc(-n2nnc(-c3ccccc3)n2)cc1 | 18% | -1% | -5% | 20% | 8% | 12
COc1ccc(S(=O)(=O)Nc2ccc(S(=O)(=O)Nc3cc(C)nc(C)n3)cc2)cc1OC | 2% | 23% | 12% | 5% | 25% | 16
CCN(CC)C(=O)c1cccc(-c2csc(C(O)c3ccc(OC)cc3)n2)c1 (configuration not stated) | nt | -13% | 16µM* | 18µM* | ? | 8
COc1cccc(/C=C2/Sc3ccc(C(=O)NCCCN4CCCC4)cc3NC2=O)c1 | -11% | 6% | 18µM* | 21µM* | 2% | -12
O=C(C[n+]1ccc2ccccc2c1)c1ccccc1 | -4% | 15% | 4% | -6% | -22% | 31
